# Results taken from PubChem BioAssay (NCI).
# The panel holds about 83,000 compounds, 20% with a hit somewhere; the sample as a whole holds those more often.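 Results are percent growth after 48 hours of single-concentration exposure. 100 means growth as in untreated cells, lower positive values show inhibition; negative values down to -100 show cell death.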 Unmarked numbers belong to inactive results. Active and inactive are the calls of the source. The calls were made as follows: active = growth percent below 10; inactive = the rest.
# Assays:
# Test in all cases: NCI-60 one-dose screen, 48 h (100 = growth as untreated, 0 = no growth, -100 = all killed)
# Settings in all cases: 10 µM
# EKVX NSCLC = tested on: EKVX NSCLC
# SN12C renal = tested on: SN12C renal
# UO-31 renal = tested on: UO-31 renal
# TK-10 renal = tested on: TK-10 renal
# ACHN renal = tested on: ACHN renal
# CAKI-1 renal = tested on: CAKI-1 renal
# A498 renal = tested on: A498 renal
# MOLT-4 leukemia = tested on: MOLT-4 leukemia
# SR leukemia = tested on: SR leukemia
# CCRF-CEM leukemia = tested on: CCRF-CEM leukemia
SMILES,growth (EKVX NSCLC),growth (SN12C renal),growth (UO-31 renal),growth (TK-10 renal),growth (ACHN renal),growth (CAKI-1 renal),growth (A498 renal),growth (MOLT-4 leukemia),growth (SR leukemia),growth (CCRF-CEM leukemia)
ClCCOCCn1cnc2c(Cl)nc(Cl)nc21,92.4%,63.3%,88%,92.7%,81.3%,-4.35% (active),93.1%,79.8%,41.5%,–
C=C(Cl)[C@@](Cl)(CBr)CC[C@@H](Br)C(C)(C)Cl,-79% (active),72%,-96.8% (active),-98.9% (active),-99.4% (active),-98.7% (active),99.3%,81.1%,75.6%,94.3%
COc1ccc2c(c1)C(=O)c1c-2c(OCCN(C)C)nc2ccccc12,44.7%,34.7%,-4.51% (active),43.3%,9.68% (active),14.6%,65.8%,4.41% (active),1.16% (active),–
O=C1/C(=C\c2cn(C(=O)c3ccc(Cl)cc3)c3ccccc23)c2ccccc2N1C(=O)c1ccc(Cl)cc1,70.7%,80.8%,64.4%,55.3%,63.3%,73.8%,81.1%,61.5%,56.1%,–
COc1cc(/C=N/NC(=O)c2ccccc2Nc2ccnc(C(F)(F)F)c2)ccc1O,106%,122%,98.1%,147%,111%,-21.2% (active),116%,-89.5% (active),-48.1% (active),–
COc1ccccc1CNCCN1C(=O)c2ccc3c4c(ccc(c24)C1=O)C(=O)N(CCNCc1ccccc1OC)C3=O,-78.1% (active),-91% (active),-92.4% (active),-30.8% (active),-59.6% (active),-31.3% (active),–,-41.9% (active),-47.1% (active),-50.3% (active)
CC(C)N(CCNc1nc(C(Cl)(Cl)Cl)nc2cc(Cl)ccc12)C(C)C,8.11% (active),17.9%,-29% (active),-84.3% (active),-36.2% (active),-84.1% (active),–,-21.4% (active),-28.4% (active),-8.62% (active)
Cc1cc(O)c(C(C)(C)C)cc1Sc1cc(C(C)(C)C)c(O)cc1C,40.7%,58.2%,37.5%,81%,60.7%,32.3%,–,1.49% (active),-33.1% (active),18.2%
O=C(N/N=C\c1cc(Cl)ccc1[N+](=O)[O-])c1ccco1,106%,99.8%,104%,128%,105%,89.5%,–,93.6%,123%,102%
CS(=O)(=O)Nc1cccc(-c2cc(-c3ccccc3Cl)c(C#N)c(N)n2)c1,27%,51.6%,26%,63.5%,46.8%,16.1%,–,24.6%,23.9%,20.6%
O=c1[nH]c2ccc(Cl)cc2c2ccccc12,41.8%,87.8%,20.2%,81%,48.9%,43.2%,–,119%,75.4%,99.3%
Clc1cc2c(c(CSc3nc4ccccc4n4cccc34)c1)OCOC2,70.6%,81.5%,74%,79.4%,87.9%,–,102%,94.8%,29.2%,93.7%
CC(C)=CCc1cc(O)cc2c1OC(C=C(C)C)C1=C2C(=O)C2=C(C1=O)S(=O)(=O)CCN2 (stereo not given),50.2%,-44.1% (active),54%,122%,73.1%,–,103%,-43.2% (active),3.79% (active),-11.9% (active)
COc1ccc(OC)c(/C=C/c2nc(SC)n(-c3ccc(Cl)cc3)n2)c1,61.4%,80.3%,39.6%,92.3%,67.9%,64.5%,–,73%,41.5%,71.4%
COc1ccccc1/C=C/C(=O)c1ccccc1,98.6%,91.6%,60.1%,104%,84.2%,–,108%,46%,10.5%,29%
COC(=O)c1ccc(=O)oc1,98.6%,85.8%,75.7%,103%,98.9%,101%,–,94%,89.2%,101%
Cc1cccc(NC2=C(C#N)C(=O)NC3(CCCC3)S2)c1,106%,97.3%,93.8%,107%,98.2%,–,96.9%,98.4%,94.9%,90.2%
COc1ccc(/C(=C2/O[C@@H]([C@H]3COC(C)(C)O3)[C@H]3OC(C)(C)O[C@@H]23)c2cc(OC)c(OC)c(OC)c2)cc1O,101%,84.5%,123%,117%,49.5%,111%,–,60.5%,-13.6% (active),60.8%
O=C(C[n+]1ccccc1)c1ccc2ccccc2c1,88.2%,93.8%,74%,102%,102%,96.7%,–,96%,92.1%,95.9%
CCCCOC(=O)Oc1ccc(C(=O)Oc2ccc(OCC)cc2)cc1,98%,95.3%,85.6%,117%,90.2%,87.1%,–,111%,107%,–
O=C(N/N=C/c1ccccc1)C(Oc1ccccc1)c1ccccc1 (stereo not given),80.8%,96.5%,76%,106%,93.1%,85.6%,–,101%,91.8%,93.7%
Cc1cc(N(CCCNc2ccnc3cc(Cl)ccc23)Cc2ccc3c(c2)OCO3)nc(N2CCOCC2)n1,66.5%,44.7%,3.36% (active),13.9%,14.3%,–,54.1%,-15.9% (active),-27.7% (active),-8.38% (active)
O=C1C(c2ccccc2)C2C=CC(C2)N1O (stereo not given),101%,102%,68%,101%,107%,106%,–,92.5%,105%,82.6%
N#CCCN(NC(=O)OCc1ccccc1)C(=O)OCc1ccccc1,91.8%,106%,80.7%,120%,102%,88.4%,–,97.1%,107%,99%
CCN(CC)Cc1cc(Nc2ccnc3cc(Cl)ccc23)ccc1OC,97.2%,91.2%,55.9%,94.9%,97%,102%,–,78.9%,83.2%,69.1%
N#CSCC1CC(O)(c2ccccc2)CC(c2ccc(Cl)cc2)O1 (stereo not given),54%,23.2%,15.1%,-5.7% (active),48.3%,44.5%,–,-11.5% (active),11.4%,15%
Nc1cc2c(cc1Cl)-c1ccc([N+](=O)[O-])cc1/C2=N\O,66%,88.2%,33.3%,48.7%,63.3%,55.6%,–,37.9%,10.8%,28.7%
Cc1ccc(Nc2nnc(-c3cc(-c4ccncc4)n(-c4ccccc4)n3)s2)cc1,97.7%,88.5%,40.3%,102%,83%,85.9%,–,59.5%,63.6%,35.7%
CC(=O)n1c(-c2ccc(Cl)c(Cl)c2)cn(-c2ccc(Cl)cc2)c1=O,30.3%,46.9%,3.31% (active),54.4%,22.8%,–,4.91% (active),18.4%,0.989% (active),-26.3% (active)
COc1ccc(OC)c(/C=C/c2nc(SCc3ccccc3)n(-c3ccc(Cl)cc3)n2)c1,74.3%,74.2%,-48.7% (active),105%,80.8%,0.228% (active),–,30.4%,19.5%,24.2%
